Source: PubChem (National Center for Advancing Translational Sciences (NCATS))
A selection: hits, their analogues and other compounds. The true share with any hit is near 1.4%.
S-ASM inh: inhibitors of human secretory acid sphingomyelinase. P17405. actives 0.006% (n = 340,000). Potency, µM (highest dose often 57.5 µM), without a hit: top-dose activity change, negative = inhibition, usual class: inhibitors. placental ASM, HMU-PC fluorogenic substrate, 60 min; also: potency is read from the fitted curve at half-maximal effect
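Fluorogenic HMU-PC substrate (9 uM final) is turned over by placental ASM in 60 min at 37 C after a 10 min compound preincubation. Reaction ended by alkaline stop (pH 10), with fluorescence read at 386/447 nm.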
PINK1 expr mod: modulators of PINK1 expression; actives 0.2% (n = 410,000); Potency, µM (highest dose often 76.6 µM), without a hit: top-dose activation (PINK1 increase), actives largely listed as activators; PINK1 immunofluorescence, high-content cytometry, 24 h; active = well fitted activation curve with a large enough effect; inconclusive = small, poorly fitted or top-dose-only effect; cell line not stated here; also: potency is read from the fitted curve at half-maximal effect; % of control where 0% means no effect; nearly all actives have a fitted effect of over 65% in size
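A stable cell line was treated with compounds at 5 concentrations for 24 hours, with CCCP as control. PINK1 levels and mitochondrial localization were measured by immunofluorescence with mitochondrial, cell and nuclear markers after fixation, read by laser-scanning cytometry.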
CCT chaperon mod: modulators of cytosolic chaperonin (CCT/TRiC) activity. purified chaperonin ATPase assay, HTRF ADP detection, 30 min. activity change, % (test concentration not listed), hits read low. actives 0.3% (n = 360,000). AID 651819; in the data active = activity change below about -30%; also: % is scaled to controls: 0 for no effect and ±100 for the full control effect
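TRiC at 40 or 20 nM final (batch-dependent) in 30 mM Tris pH 7.4, 100 mM KCl, 5 mM MgCl2, 1 mM DTT, with compound at single 76 uM and 10 uM ATP, 30 min at 37 deg C. ADP detected by HTRF Transcreener, 665/615 ratio.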
Mm-Cpn inhibitor: inhibitors of Methanococcus maripaludis chaperonin TRiC (MmCpn). Potency, µM (titrated, usually from 76.9 µM), without a hit: top-dose activity, negative = inhibition, most hits filed as inhibitors. actives 0.031% (n = 330,000). purified Mm-Cpn ATPase, ADP Transcreener TR-FRET; also: potency is read from the fitted curve at half-maximal effect; % is scaled to controls: 0 for no effect and ±100 for the full control effect; nearly all actives have a fitted effect of over 80% in size
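Measured: ADP formation by purified Mm-CPN. Conditions: 25 nM protein, 10 uM ATP, Tris pH 7.4 with Mg2+, K+ and DTT, 37°C for 30 min. Detection: Transcreener HTRF after 30 min at room temperature.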
p53 reactivator: re-activators of mutant p53; H1299 p53-A138V BP100-luciferase reporter, luminescence, 24 h; Potency, µM (series often up to 92.2 µM), for the others: top-dose activity change, positive = activation, hits mostly activators; actives 0.063% (n = 320,000); also: potency is read from the fitted curve at half-maximal effect; % of control where 0% means no effect; nearly all actives have a fitted effect of over 45% in size
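H1299 (p53-null), stable ts p53-A138V + BP100-Luc; 1000 cells/well, Opti-MEM/10% FBS; cpd 4 pt, 1:5; 24 h, 37 deg C, 5% CO2; detection reagent 10 min RT; luminescence.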
ALOX12 inh: ALOX12 (human) lipoxygenase inhibition; purified 12hLO, xylenol orange hydroperoxide absorbance; actives 1.1% (n = 580,000); Potency, µM (top dose mostly 108 µM), for the others: at the highest dose activity change, negative = inhibition, hits mostly inhibitors; AID 1671190; also: potency is read from the fitted curve at half-maximal effect; % is scaled to controls: 0 for no effect and ±100 for the full control effect
Target sequence (P18054 whole entry, looked up): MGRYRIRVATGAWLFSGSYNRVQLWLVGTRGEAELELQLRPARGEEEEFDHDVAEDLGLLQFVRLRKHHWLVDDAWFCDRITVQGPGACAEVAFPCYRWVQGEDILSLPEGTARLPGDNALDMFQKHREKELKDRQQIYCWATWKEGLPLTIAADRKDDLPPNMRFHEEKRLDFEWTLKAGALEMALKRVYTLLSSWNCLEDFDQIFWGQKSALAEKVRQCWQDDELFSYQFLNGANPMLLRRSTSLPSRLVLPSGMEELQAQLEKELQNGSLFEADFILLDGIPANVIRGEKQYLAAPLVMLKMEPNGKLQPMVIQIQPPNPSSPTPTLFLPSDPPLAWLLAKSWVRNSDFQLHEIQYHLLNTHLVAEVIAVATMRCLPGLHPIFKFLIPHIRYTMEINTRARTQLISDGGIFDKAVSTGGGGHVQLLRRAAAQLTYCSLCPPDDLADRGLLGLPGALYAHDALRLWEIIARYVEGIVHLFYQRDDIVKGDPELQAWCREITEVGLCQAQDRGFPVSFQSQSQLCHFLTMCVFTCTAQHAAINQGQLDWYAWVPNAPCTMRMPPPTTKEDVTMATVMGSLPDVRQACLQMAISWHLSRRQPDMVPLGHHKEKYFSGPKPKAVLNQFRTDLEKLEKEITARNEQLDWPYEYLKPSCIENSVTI
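Hydroperoxide product was detected by ferrous iron/xylenol orange as the 573 to 405 nm absorbance ratio. Arachidonic acid at 40 uM (final) was turned over for 30 min at room temperature by 150 nM human 12hLO, pH 7.0 Hepes buffer, after 15 min compound preincubation.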
The depositor's hits bear a star; ? = inconclusive; . = no result shown; [ ] = another dose, or the depositor's remark. Unless noted, calls follow the shape of the dose curve; as a rule, active = well fitted curve in the direction sought with a large enough effect; inconclusive = small, poorly fitted or top-dose-only effect, or another doubt; inactive = no such curve, though single readings can be large; an effect the other way counts as inactive or inconclusive.

SMILES	S-ASM inh	PINK1 expr mod	CCT chaperon mod	Mm-Cpn inhibitor	p53 reactivator	ALOX12 inh
N#CC1=C2SCN(c3ccccc3)CN2C(=O)CC1c1c(Cl)cccc1Cl (centres undefined)	-12.4%	-0.3%	-1.5	-1.4%	?	3.16µM*
Cc1ccc2cc(CCl)c(Cl)nc2c1C	.	.	.	.	.	4.47µM*
CNCc1cccc(C(F)(F)F)c1	.	.	.	.	.	-0.4%[12.5 µM]
c1ccc(Nc2nc(NCC3CCCO3)c3ccccc3n2)cc1 (centres undefined)	39.9%	8.2%	-0.3	1.1%	22.9%	44.7µM*
CCC(=O)NC(c1ccc(C)cc1)c1cc([N+](=O)[O-])c2cccnc2c1O (centres undefined)	-9.5%	26.9%	0.5	0.2%	?	11.2µM*
COC(=O)c1ccccc1NC(=S)NC(=O)c1ccc(C)cc1	3.8%	3.3%	-2.1	-0.8%	15.3%	35.5µM*
Cc1nn(-c2ccccc2)c(C)c1CN(C)C(=O)CNC(=O)c1ccc(Oc2ccccc2)cc1	.	.	.	.	.	-0.1%
O=C(NC12CC3CC(CC(C3)C1)C2)c1ccc(-c2nc3ccccc3s2)s1	.	.	.	.	.	-10.0%
COc1ccc(CN2C(=O)C(n3cccc3)c3ccccc32)cc1 (centres undefined)	.	.	.	.	.	-22.7%
C/C(=N\NC(=O)c1nnn(-c2nonc2N)c1CN(C)c1ccccc1)c1ccc(O)cc1	-2.8%	-0.6%	-2.6	4.9%	-4.0%	1.0%
CSc1cccc(NC(=O)/C(=C/c2ccccc2Cl)c2ccccc2)c1	.	.	.	.	.	-25.4%
C#CCNC(=O)[C@H]1C[C@@H](O)[C@H](O)[C@@H]2N=C(Nc3cccc4ccccc34)S[C@@H]21	.	.	.	.	.	20.5%[176 µM]
CC1(CCc2ccccc2)NC(=S)N(c2ccccc2)N1 (centres undefined)	0.8%	3.9%	0.2	2.5%	?	1µM*
Clc1ccc(-c2nnc(-c3ccccc3)c(-c3ccccc3)n2)cc1	-0.1%	7.6%	2.9	-2.3%	3.2%	0.0%
Cc1cc(C)nc(/N=c2/ssnc2Cl)c1	-1.2%	0.5%	0.4	-2.1%	0.6%	8.91µM*
CCOC(=O)c1ccc(NC(=S)NC(=O)C2CCCC2)cc1	-12.1%	1.5%	0.0	1.2%	-5.7%	39.8µM*
Clc1ccc(CNCc2ccccc2Cn2cncn2)c(Cl)c1	.	.	.	.	.	44.7µM*
CCCCCCNC(=O)c1cc(-c2ccccc2)nc2ccccc12	.	.	.	.	.	-22.9%
COc1ccccc1N1CC(C(=O)OC(C)C(=O)N2CCCc3ccccc32)CC1=O (centres undefined)	-0.3%	-0.8%	-60.5*	-2.8%	1.6%	-11.3%[57.4 µM]
COC(=O)C1=CN(c2ccc(C(C)(C)C)cc2)C(N)=C(C#N)C1c1ccccc1F (centres undefined)	.	.	.	.	.	1.1%
CC(c1ccc(S(C)(=O)=O)cc1)N(C)S(=O)(=O)c1cc(Cl)cc(Cl)c1 (centres undefined)	.	.	.	.	.	-4.3%
CS(=O)(=O)N1CCN(c2ccc(NC(=O)c3ccc(-c4ccc(Cl)cc4)o3)cc2)CC1	7.5%	14.1µM*	-1.8	0.7%	2.6%	-24.6%
Cc1ccc(C(=O)N2CCCCC2)cc1NC1=C(Cl)C(=O)N(Cc2ccccc2)C1=O	-10.5%	-1.0%	2.3	-3.0%	-9.2%	201.5%
O=[N+]([O-])c1ccc(O)c(C=Nc2ccc3c(c2)OCO3)c1	3.2%	0.9%	-2.2	-4.6%	11.9%	-10.5%
O=C(C=Cc1ccco1)c1ccco1	93.2%	0.4%	1.2	.	.	8.91µM*
SMILES	S-ASM inh	PINK1 expr mod	CCT chaperon mod	Mm-Cpn inhibitor	p53 reactivator	ALOX12 inh
CN1N=C2c3ccccc3CCCC2C1c1ccc(F)cc1 (centres undefined)	-2.7%	?	1.9	-1.8%	25.5%	39.8µM*
Cc1ccc(S(=O)(=O)Nc2ccc(Nc3ccccc3)cc2)cc1	-26.7%	1.0%	2.5	-1.6%	10.1%	17.8µM*
COc1ccccc1-c1sc2ccccc2c1-c1ccccc1OC	-5.4%	1.8%	-9.5	56.2µM*	-3.5%	9.7%
CCN(CC)C(=S)SCC(=O)NC(=O)c1ccc[nH]1	.	.	.	.	.	-2.8%
Cc1cccc(N=C2NC(=O)S/C2=C\c2ccco2)c1	-10.8%	-2.2%	1.9	-3.6%	8.1%	?
CCCCCCCCN1C(=O)[C@H](CC(=O)NCc2ccc(C)o2)C[C@@]2(C(=O)OC)CCCCC=C12	.	19.7%	-1.4	.	.	35.5µM*
O=C(Cc1ccccc1)NC(=S)Nc1ccc(OC(F)F)cc1	-10.9%	0.0%	0.3	1.2%	.	35.5µM*
COc1cccc(NS(=O)(=O)c2ccc3c(c2)C2C=CCC2C(c2ccc(C(=O)O)cc2)N3)c1 (centres undefined)	-28.7%	6.9%	2.5	2.2%	-18.9%	12.6µM*
COc1ccc(Br)cc1C1CC(=O)N2CN(Cc3ccccc3)CSC2=C1C#N (centres undefined)	-2.8%	4.1%	-4.5	-5.8%	1.0%	?
Cc1cc(NC(=S)N(Cc2ccc(Br)cc2)Cc2ccc(C(=O)O)cc2)ccc1Cl	3.0%	4.6%	-4.9	-0.1%	-3.7%	44.7µM*
Cc1ccsc1C(=O)N1CCCC(N2CCN(c3cccc(Cl)c3)CC2)C1 (centres undefined)	5.5%	-1.5%	0.0	-2.1%	-4.2%	6.0%
Cc1ccc(-c2nnc(N3CCC(C)CC3)c3ccccc23)cc1C	-3.3%	-1.2%	-43.1*	-1.9%	-1.6%	-10.5%
